Screening data deposited in PubChem by several laboratories.
Ins promoter up – MIN6 insulin promoter up-regulation. z-score at 5 µM. 0.3% of 190,000 active. MIN6 insulin promoter-GFP reporter, high-content imaging; hits give high values;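 active = z-score above 3 at 5 µM with at least 500 cells counted in the well; inconclusive = wells under 500 cells, flagged as cytotoxic or low count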
Lmaj promast – Leishmania major promastigote growth inhibition. 9% of 200,000 active. inhibition, % at 10 µM. Leishmania major promastigotes, resazurin fluorescence viability; in the data active = inhibition above about 50%;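 also: promastigotes grown with compound for 44 hours at 28 °C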
Insulin prom inh – TRM-6 insulin promoter activity inhibition. AID 1273. TRM-6 cells (human fetal islet line), insulin promoter-eGFP reporter, imaging; reporter expression induced with tamoxifen. 0.9% of 130,000 active. inhibition, % at 2 µM;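 active = inhibition above the mean plus 3 SD, with well images judged a real hit on visual review, cut at about 60% in these data, passing the limit was not always enough; inconclusive = inhibition over the cutoff but images rejected on review; inactive = inhibition not above the cutoff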
WT yeast gro inh – growth inhibition of WT yeast, mitochondrial fusion screen; mitochondrial fusion phenotypic screen, WT strain; inhibition, % at 10 µM; 2.1% of 190,000 active; in the data active = inhibition above about 58%; tested in S. cerevisiae
Autophagy HCS – autophagy modulation, high-content screen; MEF GFP-LC3 puncta imaging; test concentration mostly 10 µM; calls only at 10 µM (by protocol); 0.98% of 190,000 active; AID 463193;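 active = percentage of spot-positive cells more than 3 SD above its plate mean, without a fluorescence outlier flag or 80% toxicity; inconclusive = no clear call, values can overlap the other calls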;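 also: spot-positive cell cutoff set from DMSO-treated cells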
L major 1uM – L. major promastigote growth inhibition, 1 uM repeat. inhibition, % at 1 µM. resazurin fluorescence, 48 h. 13% of 1,100 active. shares compounds with Lmaj promast;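 active = inhibition above about 50% in both repeat tests, limit read from the data; inconclusive = one repeat under the set limit, the other over it; inactive = both repeats under the set limit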
* marks the source's active call; other numbers are inactive results; i = inactive; ? = inconclusive; · = no result shown; + = active, no number. Compounds with a hit are over-represented: about 11% of the library has one in this group of screens.

SMILES	Ins promoter up	Lmaj promast	Insulin prom inh	WT yeast gro inh	Autophagy HCS	L major 1uM
COc1ccccc1NC(=S)N(Cc1ccco1)Cc1cc2cccc(C)c2[nH]c1=O	-1.3	100*	11	1	i	18
COc1ccc(Cc2nnc(N/N=C/c3ccc(O)cc3O)[nH]c2=O)cc1OC	-0.34	9	19	2	i	·
CN=C(NC1CCCCC1)c1ccc(Cl)cc1	-0.47	-6	-31	9	i	·
N#Cc1ccc(Oc2ccc(-c3nc4ccccc4nc3-c3ccccc3)cc2)cc1C#N	-1.6	93*	-17	-4	i	1
Cc1ccccc1OCC(=O)NCCC1=CCCCC1	0.24	8	-117	9	i	·
Cc1csc(NC(=O)[C@@H](NC(=O)c2ccccc2)C(C)C)n1	0.39	4	27	6	i	·
CC1=CC(C)(C)Nc2ccc(OC(=O)c3ccco3)cc21	2	101*	-18	-5	i	2
CC(=O)NC(NC(=S)N1CCCCCC1)C(Cl)(Cl)Cl (centres undefined)	0.34	-1	·	1	i	·
O=C(CNc1ccc(Br)cc1)c1ccccc1	-0.22	6	-17	20	i	·
Cc1ccc(-n2nc(C)c(=O)c(-c3ccccc3)c2NC(=O)C(C)C)cc1	0.09	·	·	·	·	·
NC(=S)Nc1cccc2cc3ccccc3cc12	0.03	98*	·	-8	i	-7
O=C1CC(c2ccc(Br)cc2)NC(c2ccc(Br)cc2)C1c1ccccc1 (centres undefined)	·	90*	0	16	i	-4
Cc1cc(C)c2cc(C=O)c(Cl)nc2c1	0.68	58*	7	5	i	-7
COc1ccccc1C1CC(c2c(-c3ccccc3)c3cc(Cl)ccc3[nH]c2=O)=NN1S(C)(=O)=O (centres undefined)	0.19	65*	28	-17	i	0
CSc1ccc(CNC2CC2)cc1	·	-3	25	30	i	·
O=C(O)CN1CCN(Cc2ccccc2F)C1=O	0.53	-8	30	-8	i	·
CCCn1c(-c2ccc(OC)cc2)nc2ccccc21	-4.7	96*	·	32	i	12
O=C(O)/C(=C\c1ccc(Cl)cc1)c1ccc(F)cc1	0.32	-8	27	-5	i	·
Cc1cc2c(c(/C=C/C(=O)c3ccccc3)c1)OC1(C=C2)Oc2ccccc2C(=O)N1C (centres undefined)	-2.1	98*	50	0	i	25
Cc1sc2c(c1C)c(=O)nc1n2Cc2ccccc2-1	·	82*	-25	-7	i	1
CCOc1ccc(C(=O)NCCC(=O)NCCCC(=O)O)cc1	0.58	2	-36	-10	i	·
COc1ccc2nc(SCC(=O)NCC(F)(F)F)[nH]c2c1	-0.35	-7	-89	-24	i	·
COc1cc2[nH]c3c(N4CCN(c5ccccn5)CC4)ncnc3c2cc1OC	-1.4	100*	-93	7	+	-29
CC(C)N(C(=S)Nc1cccc(S(=O)(=O)N(C)C)c1)c1ccccc1	-0.19	·	·	·	·	·
N=c1c(-c2nc3ccccc3[nH]2)cc(C(=O)c2cccs2)nn1-c1ccc(Cl)cc1	·	91*	34	·	+	35
SMILES	Ins promoter up	Lmaj promast	Insulin prom inh	WT yeast gro inh	Autophagy HCS	L major 1uM
Nc1nonc1C(=O)N/N=C/c1cccc([N+](=O)[O-])c1	0.16	54*	-11	-9	i	1
Cc1c(NC(=O)OC(C)C)sc(=S)n1C	0.03	97*	-8	-7	i	10
Cc1ccc(-n2nnnc2C(Cl)c2nnnn2-c2ccc(C)cc2)cc1	0.06	99*	-68	74*	i	32
O=S(=O)(CCN(CCS(=O)(=O)C(F)(F)F)CC1CCCO1)C(F)(F)F (centres undefined)	2	100*	·	-5	i	8
CC(=O)Nc1ccc(-c2csc(NC(=O)C3CCN(S(=O)(=O)c4cccs4)CC3)n2)cc1	-1.1	70*	-1	17	i	-1
CCOC(=O)C1(Cc2cccc(Cl)c2)CCCN(C(=O)c2cccc(C)n2)C1 (centres undefined)	1	-2	·	-20	i	·
C=CCSC(=S)NC1CCS(=O)(=O)C1 (centres undefined)	-0.02	93*	36	-14	i	6
CCOC(=O)N(NC(=O)C(O)(CC(C)C)CC(C)C)c1ccccc1	0.46	-2	-64	8	i	·
O=C(CC1CCCCC1)N1CCC(c2nc(-c3ccc(S(=O)(=O)N4CCCC4)cc3)no2)CC1	-0.84	66*	10	17	i	2
O=C(c1ccccc1)c1nc2ccccc2n(CCCn2c(=O)c(C(=O)c3ccccc3)nc3ccccc32)c1=O	-0.67	18	8	2	i	·
CCOc1ccccc1CNCc1ccc(F)cc1	0.49	54*	·	4	i	-8
O=C1C(=O)c2c(C(=O)c3ccccc3)coc2-c2ccccc21	?	100*	19	88	i	61*
Nc1ccc(S(=O)(=O)Nc2nccc(/C=C/c3ccc(Cl)cc3Cl)n2)cc1	0.68	·	·	·	·	·
CCN(CC)C(=O)c1cnn(-c2ccccc2)c1NC(=O)c1cccs1	0.1	0	-26	-18	i	·
Cc1cc(C)n(CCc2nc(-c3cc4ccccc4o3)cs2)n1	0.51	100*	13	·	i	-2
Cc1cc(-c2nc(C)c(C(=O)NN)s2)no1	0.63	·	·	·	·	·
CCOc1ccc(NC(=O)CSc2nc(-c3cccs3)cc(C(F)(F)F)n2)c([N+](=O)[O-])c1	-0.03	-8	-7	-6	i	·
Cc1ccccc1N(C(=O)c1cccs1)c1nc2ccccc2s1	-1.6	99*	·	2	i	?
CCOc1ccc(N(C(=O)c2cnsn2)C(C(=O)NC2CCCCC2)c2ccncc2)cc1 (centres undefined)	0.28	76*	-39	13	i	-11
Cc1ccc(NC(=O)COC(=O)C2CC3C=CC2C3)cc1S(=O)(=O)N1CCCCC1 (centres undefined)	-0.33	-3	·	38	i	·
CNC(=O)/C=C1\NC(C)(C)Cc2c1ccc1ccccc21	0.27	54*	-54	16	i	5
COc1cccc(/C=N/n2c(SC)nnc2-c2ccccc2)c1OC	-1.2	84*	·	11	i	22
CCn1c(=O)c(C(=O)NCc2ccc(OC)c(OC)c2)c(O)c2ccccc21	1.1	84*	20	-10	i	-14
O=C(O)CCC(NC(=O)C(Cc1ccc2c(c1)OCO2)NC(=O)c1ccccc1)C(=O)O (centres undefined)	0.35	12	43	12	i	·
Nc1ccc(Oc2ccc([N+](=O)[O-])cc2[N+](=O)[O-])cc1	0.5	56*	-23	-3	i	7
N#Cc1sc2nc(-c3cccs3)cc(-c3ccccc3)c2c1N	·	1	0	19	i	·
CN(C)S(=O)(=O)c1ccc(N2CCCC2)c(C(=O)Nc2nc3ccc(F)cc3s2)c1	-0.34	7	-38	9	i	·
COc1ccc(C(NC(=O)CC(C)C)NC(=O)CC(C)C)cc1OC	0.94	-6	-30	7	i	·
